Bioassay records: PubChem BioAssay, Broad Institute
The entries come from a sample that favours hits as a whole.
Tg IFNy HTS: inhibitors of Toxoplasma gondii growth with IFN-gamma; AID 1259416; activity change, negative = inhibition, % (no concentration beside the values); 69,000 tested, 3.8% active; Toxoplasma gondii growth in IFN-gamma-treated host cells; hits give low values; in the data active = activity change below about -70%, passing the limit was not always enough;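 note: host cells are HeLa cells infected with Toxoplasma gondii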
Hits are given with their value; n = inactive; ! = not confirmed by another sample.

SMILES	Tg IFNy HTS
Cc1cnc(N2CCC[C@@H]3CN(S(C)(=O)=O)C[C@H]32)nc1	n
Cc1nc(NCCC2CCOC2)cc(C2CCNCC2)n1 (stereo unspecified)	n
Cc1nn(Cc2nc(-c3ccc(NC(=O)c4ccc(N(C)C)cc4)cc3)oc2C)c(C)c1C	n
Cc1ccc(C2(O)CCN(Cc3nnnn3Cc3ccccc3)CC2)nc1	n
Cc1cc(C)n(C(C)CC(=O)N[C@H]2C3CCCCC3[C@@H]2c2ccccc2)n1 (stereo partly specified)	n
CCN(C)S(=O)(=O)c1csc(C(=O)Nc2ccc(C)cc2)c1	n
Cc1ccc(C(=O)N2CCC3(CC2)COC(COc2cccnc2)C3)o1 (stereo unspecified)	n
Cc1cccc(C)c1-n1nnnc1-c1cnccc1C(F)(F)F	n
COc1cc(Nc2ncc(F)c(Nc3ccc4c(n3)N(COP(=O)(O)O)C(=O)C(C)(C)O4)n2)cc(OC)c1OC	-74.4
Cc1cc(C)n(CC(C)C(=O)NC(Cc2cccs2)c2nccs2)n1 (stereo unspecified)	n
CCS(=O)(=O)N1CCC2(CC1)OC(=O)C(C)=C2C(=O)Nc1cccc(C)c1C	n
O=C(Nc1nc2c(s1)CCCCCC2)C1CC(=O)N(Cc2ccncc2)C1 (stereo unspecified)	n
CC(C)CN1C(=O)CCC12CCC(NC(=O)c1cnccn1)CC2 (stereo unspecified)	n
C/C=C(\C)CN(C)Cc1nc2ccc(C)cc2[nH]1	n
CCc1c(C)nc2cc(-c3cc(C)on3)nn2c1N1CCN(Cc2ccccn2)CC1	-85
COc1ccc(-c2nc(C)c(CCNC(=O)c3ccc(Cl)cc3)s2)cc1	n
C[C@H](CO)N1C[C@H](C)[C@@H](CN(C)S(=O)(=O)c2ccc(Cl)cc2)OCCCC[C@H](C)Oc2ccc(NC(=O)Nc3ccc(C(F)(F)F)cc3)cc2C1=O	n
Cc1ccsc1-c1nc(CN2CCc3nnc(C(C)C)n3CC2)c(C)o1	n
c1ccc(SSc2ccccc2)cc1	n
Fc1ccc(CNC(=S)NC(Cc2ccccc2)c2ccccc2)cc1 (stereo unspecified)	-93.9
COc1ccc(-c2nc(C)c(CCNC(=O)C(=O)Nc3ccccc3C)s2)cc1OC	-76
CCn1c(-c2cc(NC(=O)c3cccnc3)n[nH]2)cc2ccccc21	-105.5
CCC(c1cccnc1)N(C)C(=O)Cc1ccc2nc(C)[nH]c2c1 (stereo unspecified)	n
CO[C@@H]1CN(C)C(=O)c2cc(NC(=O)c3cnccn3)ccc2OC[C@H](C)NC[C@H]1C	n
CCOC(=O)c1nc(N(C)c2cccc(C)c2)c2ccccc2n1	n
SMILES	Tg IFNy HTS
COc1cccc(CNC(=O)CN2C(=O)CCc3cc(S(=O)(=O)N4CCCC4)ccc32)c1	n
OCCN1CCN(CCCN2c3ccccc3Sc3ccc(C(F)(F)F)cc32)CC1	-97!
CC1CCN(c2ncnc3c2cnn3CC(=O)Nc2ccc(F)c(Cl)c2)CC1	-86
CCOC(=O)C1(Cc2cc(-c3ccccc3C)no2)CCN(Cc2ccccn2)CC1	-76.6
CC(C)(C)c1nc2ccccc2c2nnc(SCC(=O)c3ccc4c(c3)OCCO4)n12	n
CCc1nnc(NS(=O)(=O)c2ccc(NC(=S)NC(=O)c3ccco3)cc2)s1	n
O=C(Nc1ccc(Cl)cc1)ONC(=O)c1ncc(C(F)(F)F)cc1Cl	n
CN1CCCC1(Cc1ccccc1)C(=O)O (stereo unspecified)	n
Cc1ccc(NC(=O)C(=O)NCCc2csc(-c3cccc(F)c3)n2)cc1	n
FC(F)(F)c1ccncc1-c1ncc(-c2cccc(Cl)c2)o1	-95.1
COc1ccc(-c2nn(CCC#N)c(=O)[nH]2)cc1	n
CN(C)c1ncnc2c1CCN(C(=O)c1ccc3ncccc3c1)CC2	n
Cc1oc(C2CCN(S(=O)(=O)c3cc(F)ccc3F)CC2)nc1C(=O)N1CCCC1	n
CNC(=O)c1nc2c(s1)CCN(C(=O)NCc1ccccc1)CC2	n
Cc1ccc(Sc2c(Sc3ccc(C)cc3)c(=O)c2=O)cc1	-88.0
COc1cccc2c1C(=O)c1c(O)c3c(c(O)c1C2=O)C[C@@](O)(C(C)=O)C[C@@H]3O[C@H]1C[C@H](N)[C@H](O)[C@H](C)O1	-71.7!
O=C(NCc1ccc(S(=O)(=O)Nc2ccc3c(c2)OCCO3)s1)c1ccccc1	n
CC1CCN(S(=O)(=O)c2ccc3c(c2)CCC(=O)N3CC(=O)Nc2cccnc2)CC1	n
COc1cncc(-c2ccc(F)c(CO)c2)c1	n
O=C(Nc1cccc(-c2nc3ccccc3o2)c1)c1ccccc1	n
CC1=C(C(=O)NCCCN2CCCC2)C2(CCN(S(=O)(=O)c3cccs3)CC2)OC1=O	n
CCN(Cc1cccc(C(=O)Nc2c(C)noc2C)c1)CC1CCCO1 (stereo unspecified)	n
COc1ccc(-c2cn3cc(C)ccc3n2)cc1	n
CC(C)(C)c1cc(-c2cc(C(F)(F)F)[nH]n2)c2c(c1)C(C)(C)CC2	-87
CC1CCCN(C(=O)c2ncn3c2CN(CC2CC2)S(=O)(=O)c2ccccc2-3)C1 (stereo unspecified)	n
Cc1ccc(N2CCCC2=O)cc1S(=O)(=O)NCCc1c(C)noc1C	n
CCCCOc1cc(C(=O)OCCN(CC)CC)ccc1N	n
